Measured values from the supplement of paper PMC12350171.
Counter-ions that a name gives are not always drawn. A number with no mark means an inactive call.

Experiments:
Details in all cases: 20 µM
[1] = system: Salmonella enterica typhimurium; experiment: growth AUC normalised to DMSO control (fraction of control); higher = less growth inhibition, active = hit call of the paper
Procedure, shortened: (§1)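 After two anaerobic passages, pathogens were added at a starting OD578 of 0.01 to pre-reduced mGAM plates holding compound at 20 μM with 1% DMSO; hemin and NAD were supplemented for Haemophilus parainfluenzae. Sealed with breathable membranes, plates were read at OD578 hourly for 24 h, in three biological replicates. The trapezoidal rule, applied up to the exponential-to-stationary transition, gave the growth-curve AUC, which was normalised to DMSO controls on the same plate.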

Shigella flexneri = experiment: as above
Procedure, shortened: as §1

Vibrio cholerae = experiment: as above
Procedure, shortened: as §1

[2] = system: Yersinia pseudotuberculosis; experiment: as above
Procedure, shortened: as §1

P. vulgatus RND KO = experiment: growth AUC normalised to DMSO control (median) (fraction of control); higher = less growth inhibition, active = hit call of the paper
Procedure, shortened: (§2)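 After two overnight anaerobic passages, strains were inoculated at OD578 0.01 into mGAM in 96-well plates containing approved-drug library compounds at 20 μM and 1% DMSO. Growth was followed by reading OD578 hourly for 24 h within an anaerobic incubator. Area under the curve, taken by the trapezoidal rule up to the start of stationary phase, was normalised to same-plate vehicle wells, and the median of three biological replicates is listed.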

P. vulgatus WT = experiment: as above
Procedure, shortened: as §2

[3] = system: S. enterica typhimurium WT; experiment: as above
Procedure, shortened: as §2

[4] = system: S. enterica typhimurium tolC KO; experiment: as above
Procedure, shortened: as §2
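Throughout, for growth AUC normalised to DMSO control (median): active when median AUC fell below 0.1.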

Structure (SMILES)	growth AUC normalised to DMSO control [1]	growth AUC normalised to DMSO control (Shigella flexneri)	growth AUC normalised to DMSO control (Vibrio cholerae)	growth AUC normalised to DMSO control [2]	growth AUC normalised to DMSO control (P. vulgatus RND KO)	growth AUC normalised to DMSO control (P. vulgatus WT)	growth AUC normalised to DMSO control [3]	growth AUC normalised to DMSO control [4]
CN(C)c1ccc(O)c2c1C[C@H]1C[C@H]3[C@H](N(C)C)C(=O)C(C(N)=O)=C(O)[C@@]3(O)C(=O)C1=C2O [Minocycline hydrochloride]	0.00774 (active)	0.0229 (active)	0.0305 (active)	0.0367 (active)	0.0156 (active)	0.0185 (active)	0.0116 (active)	0.00184 (active)
CCCN[C@H]1CCc2nc(N)sc2C1 [Pramipexole dihydrochloride]	0.989	0.972	0.989	0.994	0.988	0.997	0.992	0.999
Cn1nnc2c(C(N)=O)ncn2c1=O [Temozolomide]	0.981	0.963	0.992	0.996	0.989	0.988	0.967	1.01
CC1(C)O[C@@H]2C[C@H]3[C@@H]4C[C@H](F)C5=CC(=O)CC[C@]5(C)[C@H]4[C@@H](O)C[C@]3(C)[C@]2(C(=O)CO)O1 [Flurandrenolide]	1	1.01	1.03	0.996	1.06	1.07	0.996	0.986
N=C(N)NCc1cccc(I)c1 [Iobenguane sulfate]	1.03	1.03	1.06	1.01	1.09	1.1	1.01	1
COc1ccc2c3c1O[C@H]1C[C@@H](O)C=C[C@@]31CCN(C)C2 [Galanthamine hydrobromide]	0.995	0.95	0.986	1.02	0.998	1	1	0.995
Nc1c2c(nc3ccccc13)CCCC2 [Tacrine hydrochloride]	0.995	1.03	1.02	0.98	0.999	1.06	0.986	0.992
CC[N+](C)(CC)CCOC(=O)C1c2ccccc2Oc2ccccc21 [Methantheline bromide]	1	1.01	0.973	1	0.972	0.981	1	0.995
O=C(O)c1cc(-c2ccc(F)cc2F)ccc1O [Diflunisal]	0.983	0.997	0.899	0.984	0.999	1.07	0.973	0.943
CCn1cc(C(=O)O)c(=O)c2cc(F)c(N3CCN(C)CC3)cc21 [Pefloxacin]	0.00601 (active)	0.0383 (active)	0.0435 (active)	0.0255 (active)	1.01	0.799	0.00724 (active)	0.00757 (active)
Nc1ncnc2c1ncn2[C@@H]1O[C@H](CO)[C@@H](O)[C@@H]1O [Vidarabine]	0.988	0.984	0.975	0.829	0.971	0.977	0.99	0.995
Cc1c(Cl)cccc1Nc1ccccc1C(=O)O [Tolfenamic acid]	1	0.961	0.901	0.963	0.802	0.803	1.02	0.992
CC(=O)OCC(=O)[C@@]12OC(C)(C)O[C@@H]1C[C@H]1[C@@H]3C[C@H](F)C4=CC(=O)C=C[C@]4(C)[C@@]3(F)[C@@H](O)C[C@@]12C [Fluocinonide]	0.994	0.97	0.973	1.12	0.967	0.951	1.01	0.995
C#C[C@]1(OC(C)=O)CC[C@H]2[C@@H]3CCC4=CC(=NO)CC[C@@H]4[C@H]3CC[C@@]21CC (mixture of isomers) [Norgestimate]	0.995	0.971	0.984	0.988	0.836	0.88	0.999	0.955
NC(=O)N1c2ccccc2CC(=O)c2ccccc21 [Oxcarbazepine]	0.971	0.952	0.981	0.992	0.989	0.995	0.999	1
CC1(C)S[C@@H]2[C@H](NC(=O)[C@H](N)c3ccc(O)cc3)C(=O)N2[C@H]1C(=O)O [Amoxicillin]	0.00744 (active)	0.0257 (active)	0.68 (active)	0.0346 (active)	0.0144 (active)	0.0118 (active)	0.00737 (active)	0.00653 (active)
CC(C)n1c(/C=C/C(O)CC(O)CC(=O)O)c(-c2ccc(F)cc2)c2ccccc21 (configuration not stated) [Fluvastatin sodium salt]	0.985	0.995	0.997	0.996	1	1	1	0.931
Cc1ncc(CO)c(CO)c1O [Pyridoxine hydrochloride]	0.992	1.01	0.996	1	1.01	1.01	1.01	0.992
O=c1[nH]c(=O)n([C@H]2C[C@H](O)[C@@H](CO)O2)cc1I [Idoxuridine]	0.909 (active)	0.861 (active)	0.992	0.984	1.01	1.05	0.936	0.933
CCCc1cc(=O)[nH]c(=S)[nH]1 [Propylthiouracil]	0.987	0.991	1	0.993	1.02	1.05	1.01	0.996
C#C[C@]1(O)CC[C@H]2[C@@H]3CCC4=CC(=O)CC[C@@H]4[C@H]3CC[C@@]21CC [(D-) Norgestrel]	0.98	0.938	0.961	0.979	0.989	0.974	0.998	1
CC[C@H]1OC(=O)[C@H](C)[C@@H](O[C@H]2C[C@@](C)(OC)[C@@H](O)[C@H](C)O2)[C@H](C)[C@@H](O[C@@H]2O[C@H](C)C[C@H](N(C)C)[C@H]2O)[C@](C)(O)C[C@@H](C)CN(C)[C@H](C)[C@@H](O)[C@]1(C)O [Azithromycin]	0.0316 (active)	0.0334 (active)	0.0396 (active)	0.0337 (active)	0.0189 (active)	0.0116 (active)	0.0218 (active)	0.00733 (active)
CC(COc1ccccc1)N(CCCl)Cc1ccccc1 (configuration not stated) [Phenoxybenzamine hydrochloride]	1.01	1.01	1.01	1.03	1.02	1.03	1	0.99
Nc1ccn([C@@H]2CS[C@H](CO)O2)c(=O)n1 [Lamivudine]	0.98	0.986	0.995	1.01	1	1.02	1	0.992
Cc1cc2cc3c(C)cc(=O)oc3c(C)c2o1 [Trioxsalen]	0.994	1.03	0.996	0.995	1.03	1.02	0.996	0.955
CCOC(=O)[N-]c1c[n+](N2CCOCC2)no1 [Molsidomine]	1.02	1.02	1.03	1.01	0.999	0.991	1	1.01
Clc1ccc2c(c1)C(N1CCNCC1)=Nc1ccccc1O2 [Amoxapine]	0.988	1.01	0.8 (active)	1.01	0.795	0.759	1.01	0.972
CCOC(=O)C1=C(C)NC(C)=C(C(=O)OC)C1c1cccc([N+](=O)[O-])c1 (configuration not stated) [Nitrendipine]	1.04	1	1.06	1.01	1.09	1.04	0.996	0.982
C[C@]12C[C@H](O)[C@H]3[C@@H](CCC4=CC(=O)CC[C@@]43C)[C@@H]1CC[C@@H]2C(=O)CO [Corticosterone]	1	0.978	0.984	0.996	1	1.01	1.02	1
